Screening results: PubChem BioAssay, National Center for Advancing Translational Sciences (NCATS)
Sampled rows, rich in hits. Any-hit rate of the full collection: about 6.5%.
Vaccinia Venus: inhibitors of vaccinia virus (Venus reporter). Vaccinia virus Venus reporter expression, fluorescence. Potency, µM (highest dose often 36.5 µM), for inactives: top-dose activity change, negative = inhibition, actives largely listed as inhibitors. 330,000 tested, 0.46% active; calls by dose curve; tested in A549 cells; further: potency means the concentration at half of the fitted maximal effect; nearly all actives have a fitted effect of over 30% in size
MARV entry inh: blocks Marburg virus binding to or entry into cells | Marburg virus pseudotyped entry inhibition, cell reporter | 300,000 tested, 1.8% active | Potency, µM (doses to about 37.8 µM), without a hit: at the highest dose activity change, negative = inhibition, actives largely listed as inhibitors | AID 540276; calls by dose curve; tested in HEK293 cells; further: potency means the concentration at half of the fitted maximal effect
FMDV inh: foot and mouth disease virus antiviral activity; FMDV antiviral cell-based qHTS; Potency, µM (highest dose often 57.9 µM), for inactives: at the highest dose activity change, negative = inhibition, hits mostly inhibitors; 410,000 tested, 1.2% active; AID 1159524; calls by dose curve; tested in HEK293T cells; further: read-out not given here; potency means the concentration at half of the fitted maximal effect; nearly all actives have a fitted effect of over 45% in size
VACV mCherry inh: inhibitors of vaccinia virus infection (mCherry reporter signal); Vaccinia virus mCherry reporter infection, fluorescence; Potency, µM (titrated, usually from 36.5 µM), without a hit: at the highest dose activity change, negative = inhibition, most hits filed as inhibitors; 310,000 tested, 0.63% active; AID 720579; calls by dose curve; tested in A549 cells; further: potency means the concentration at half of the fitted maximal effect; nearly all actives have a fitted effect of over 35% in size
HCMV antiviral: blocks human cytomegalovirus replication | HFF cells, HCMV-luciferase reporter, 72 h; stronger effect = lower value | activity change, negative = inhibition, % at 57.5 µM | 410,000 tested, 4.5% active | AID 1259415; in the data active means activity change below about -60%; inconclusive means no clear call, values can overlap the other calls; inactive means above about -39%
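Luciferase read-out from HCMV-luciferase-infected HFFs (MOI 1 PFU/cell) 72 h post infection at 37C; compounds added after 16 h cell attachment; activity normalized between buffer-only basal and Salinomycin (10uM) inhibitor controls.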
Lassa entry inh: Lassa virus entry inhibition; Lassa virus pseudotype entry inhibition, cell reporter; Potency, µM (top dose mostly 37.9 µM), without a hit: at the top dose activity change, negative = inhibition, actives largely listed as inhibitors; 300,000 tested, 1.2% active; AID 540256; calls by dose curve; tested in HEK293 cells; further: potency means the concentration at half of the fitted maximal effect; nearly all actives have a fitted effect of over 50% in size
* marks the source's active call; other numbers are inactive results; i = inactive; ? = inconclusive; · = no result shown; [ ] = another dose, or the depositor's remark. On the % scale 0 is the no-effect control and ±100 the full control effect.

SMILES | Vaccinia Venus | MARV entry inh | FMDV inh | VACV mCherry inh | HCMV antiviral | Lassa entry inh
CN(C)[C@H]1CC[C@@]23CCCN2C(=O)CCC[C@H]3[C@H]1Cc1ccccc1 | · | · | · | · | 4.5 | ·
Cc1ccc(CNC(=O)CN2c3cccc4cccc(c34)S2(=O)=O)cc1 | · | · | -14.7% | · | -0.7 | ·
CC(NC(=O)NNC(N)=S)(C(F)(F)F)C(F)(F)F | 28.2µM* | -11.8% | -6.9% | ? | -16.9 | -0.7%
COc1ccc(-n2cc(CNC3CCN(C)CC3)c(-c3cccc(F)c3)n2)cc1 | ? | 3.16µM* | 5.6% | ? | -38.8 | 11.2µM*
Cn1c(-c2ccncc2)nc2cc(C(=O)N[C@H]3CCCCNC3=O)cc(NC(=O)C3CCC3)c21 | -11.9% | · | -17.5% | -13.4% | · | ·
CC(=O)NCCNc1nc(-c2cccnc2)nc2ccccc12 | · | · | -5.9% | · | · | ·
COc1cccc(CNC(=O)CN2c3cccc4cccc(c34)S2(=O)=O)c1 | -13.5% | ? | 0.3% | i | -88.3* | 3.0%
O=C(CSc1nc2ccccc2n1Cc1cccc(Cl)c1)N1CCN(c2ccc(F)cc2)CC1 | -15.4% | 17.7%[46.1 µM] | ? | -24.2% | -4.5 | ·
C[C@@H](C(=O)OCC(=O)NCCc1ccc(S(N)(=O)=O)cc1)N1C(=O)C2CCCCC2C1=O (stereo not given in full) | · | · | -3.1% | · | -79.9* | ·
NS(=O)(=O)c1ccc(Nc2cc(-c3ccc(O)c(F)c3)[nH]n2)cc1 | · | · | · | · | · | 22.0%
CC[C@H](C)[C@@H](C(=O)NCCCCCCCCCCC(=O)N1CCN(C(=O)OC(C)(C)C)CC1)n1cc(CCCCCNC(=O)OC(C)(C)C)nn1 | ? | · | ? | ? | -69.5* | ·
C=CCNC(=O)c1ccc2nc(Cc3ccc(OC)cc3)oc2c1 | -23.8% | ? | 31.2% | -17.8% | 80.6 | 5.62µM*
O=C(CNC(=O)c1ccccc1F)OCC(=O)N1CCCCC1 | -0.8% | -2.2% | -16.2% | -8.0% | -61.8* | -1.8%
OCCN1CCN(c2ncnc3ccc(Br)cc23)CC1 | -10.1% | · | -23.7% | i | -78.3* | ·
O=c1[nH]c2ccccc2n1C1CCN(C(CCc2ccccc2)c2nnnn2C2CCCC2)CC1 (stereo not given) | ? | · | 35.5µM* | ? | -101.7* | ·
O=C1CC(C(=O)O)S/C(=N\NC(=O)c2ccccc2)N1 (stereo not given) | · | 1.1% | 4.4% | · | -82.2* | -2.5%
COc1ccc(Cl)cc1C(=O)OCC(=O)NC1CCCC(C)C1C (stereo not given) | -5.2% | 0.3% | ? | -12.3% | -13.2 | 24.8%
CCCCN1C2=C(C(=O)CCC2)C(c2ccc(Cl)c(Cl)c2)C2=C1c1ccccc1C2=O (stereo not given) | · | ? | 5.1% | · | 5.7 | 2.31µM*
COc1ccc(N2CCN(c3ncnc4onc(C)c34)CC2)cc1 | -17.7%[7.34 µM] | · | ? | -16.9%[7.34 µM] | -69.4* | 7.7%[46.1 µM]
Cc1noc2ncnc(N3CCN(c4ccc(F)cc4)CC3)c12 | · | -20.5% | ? | · | -67.6* | -2.9%
COc1ccc2[nH]c3c(=O)n(/N=C/[C@H]4C(C)C=C(C)CC4C)c(=O)[nH]c3c2c1 (stereo not given in full) | · | -31.3% | ? | · | -79.9* | -4.3%
COC(=O)C(C(C)=O)[C@@H](NC(=O)NCc1ccccc1)c1ccccc1 (stereo not given in full) | · | 25.3%[14.2 µM] | · | · | · | ·
CCOC(=O)c1cccc(NC(=O)/C=C/c2ccc3c(c2)OCO3)c1 | ? | ? | 39.8µM* | -23.2% | -10.9 | ?
COc1ccc2c(c1)[nH]c1c(=O)n(/N=C/C3C(C)C=C(C)CC3C)c(=O)[nH]c12 (stereo not given) | -9.9% | ? | 0.0% | i | -23.8 | -0.6%
CCOC(=O)OC[C@H]1O[C@H](c2cc(C)cc(C)c2)C=C[C@@H]1OC(=O)OCC | · | 1.9%[14.2 µM] | · | · | · | ·
SMILES | Vaccinia Venus | MARV entry inh | FMDV inh | VACV mCherry inh | HCMV antiviral | Lassa entry inh
Cc1cccc(-c2nnc(C3CCN(S(=O)(=O)c4cccc(Cl)c4)CC3)o2)c1 | -14.5% | ? | 1.7% | -12.2% | -94.2* | -12.3%[46.1 µM]
CC(=O)Cc1cc(O)c2ccccc2c1OC(=O)c1ccccc1 | 1.9% | -19.2%[46.1 µM] | -15.8% | ? | -73.3* | -25.5%[46.1 µM]
CC(SCc1ccccc1)C(=O)Nc1ccc(F)cc1 (stereo not given) | 5.2% | -7.7%[46.1 µM] | -15.0% | -23.0% | ? | 25.2%[46.1 µM]
FC(F)(F)c1cccc(NC(=S)NCc2ccccc2)c1 | ? | 0.1% | 0.7% | · | -72.6* | ?
CCCCCCCC(=O)N[C@H]1CC[C@@]23CCCN2C(=O)CCC[C@H]3[C@H]1Cc1ccccc1 | · | · | · | · | 1.5 | ·
Cc1nc([N+](=O)[O-])c(Br)n1CC(=O)c1ccc(Cl)cc1 | ? | ? | -32.0% | · | 69.8 | ?
Cc1ccc(Cl)cc1N1CCN(C(=O)CN2C(=O)CSc3c2c(C)nn3-c2ccccc2)CC1 | -6.2% | · | -12.4% | -5.7% | -0.9 | 24.7%[46.1 µM]
CCOc1ccc(-n2c(=O)c3ccccc3c3ccccc3c2=O)cc1 | -10.7% | -25.2%[46.1 µM] | ? | ? | 56.3 | -20.5%
N#CCCn1c(=O)cnc2cnc(Oc3cccc(Cl)c3)nc21 | · | · | -10.0% | · | · | ·
CCc1ccc(C(=O)Cn2ncc(Cl)c(Cl)c2=O)cc1 | 4.2% | ? | ? | · | -106.9* | ?
Cc1ccc(-c2nc(NCCN(C)C)c3ccccc3n2)cc1 | ? | ? | 35.6% | ? | 24.3 | ?
COc1cccc(C(c2nnnn2Cc2ccccc2)N2CCN(C(=O)c3ccco3)CC2)c1OC (stereo not given) | -10.0% | 9.0% | -21.7% | · | -39.6 | 4.7%
CC(=O)Nc1ccc(Nc2nc(-c3ccccc3)nc3ccccc23)cc1 | ? | ? | ? | -32.5% | -93.9* | ?
O=C(Nc1cccc(Cl)c1)Nc1cccc(Cl)c1 | ? | ? | -0.7% | ? | ? | -21.9%
FC(F)(F)c1cccc(NC(=S)NC(c2ccccc2)c2ccccc2)c1 | ? | ? | 25.1µM* | ? | -39.7 | -26.6%
CCOC(=O)c1nnn2c1nc(Nc1cccc(C(F)(F)F)c1)c1ccccc12 | -16.4% | ? | -17.4% | -14.0% | -74.3* | 21.5%
COc1ccc(NC(=O)COc2cccc3c2OC(C)(C)C3)cc1OC | · | · | 22.4µM* | · | ? | ·
Cc1ccc2nc(C(Cl)(Cl)Cl)nc(N/N=C/c3ccncc3)c2c1 | -17.7% | -2.3%[46.1 µM] | -23.5% | i | -29.8 | -4.0%
CCOC(=O)[C@]12Cc3c(cc(OC)c(OC)c3OC)[C@H]1N(CCC(=O)OC)C(=O)c1ccccc12 | ? | · | ? | ? | -108.4* | ·
Cn1cnc2nc(Cl)nc(Cl)c21 | ? | ? | ? | ? | -71.7* | ?
C[C@@H]1NS(=O)(=O)c2cccc(Cl)c2O[C@@H]1c1ccccc1 | · | · | · | · | -20.0 | ·
